PKM2 inhibitor: blocks activity of human pyruvate kinase M2; Potency, µM (titrated, usually from 57.5 µM), usual class: inhibitors; actives 0.058% (n = 260,000); purified PKM2, ATP generation, Kinase-Glo luminescence; active = well fitted inhibition curve with a large enough effect; also: nearly all actives have a fitted effect of over 60% in size
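Enzyme run at intermediate activity with final 0.1 mM ADP, 0.5 mM PEP (50 mM imidazole pH7.2, 50 mM KCl, 7 mM MgCl2), incubated 1 h at r.t. ATP formed read by Kinase-Glo luminescence, normalized to no-enzyme (full inhibition) and uninhibited wells.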
A number is an active result. This is one part of a sample in which hits are shown more often than they occur.

CN(C)C(=S)SSC(=S)N(C)C was read as PKM2 inhibitor 14µM.
Screening CSc1nc2ccccc2n1C(=O)Oc1ccccc1 returned PKM2 inhibitor inactive.
For O=C(Nc1cccnc1)C1CCN(S(=O)(=O)c2cccs2)CC1 the results were PKM2 inhibitor inactive.
NP(=O)(OCCCc1ccccc1)Oc1ccccc1Cl (centres undefined) was read as PKM2 inhibitor inactive.
Screening CN(C)C(=O)Oc1ccc(OCc2nc3ccccc3[nH]2)cc1 returned PKM2 inhibitor 11µM.
Cc1cc2c(C(C)C)c(O)c(O)c(C=O)c2c(O)c1-c1c(C)cc2c(C(C)C)c(O)c(O)c(C=O)c2c1O was read as PKM2 inhibitor inactive.
Screening CC(=O)Nc1ccc(N(C(=O)Cn2nnc3ccccc32)C(C(=O)NC2CCCC2)c2ccc(O)c(O)c2)cc1 (centres undefined) returned PKM2 inhibitor inactive.
CC(=NCc1ccc2c(c1)OCO2)c1c(O)n(Cc2ccccc2)c(=O)[nH]c1=O was read as PKM2 inhibitor inactive.
`CC(=NCc1ccco1)c1c(O)n(-c2ccccc2)c(=O)[nH]c1=O` gave PKM2 inhibitor inactive.
`O=C1NC(=O)N(CCC2=CCCCC2)C(=O)/C1=C/c1cccs1` gave PKM2 inhibitor inactive.

Screening results from PubChem BioAssay.
